From PubChem BioAssay
Records with an inconclusive call do not appear. Active and inactive are the calls of the source.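 The calls were made as follows, unless noted: active = GFP signal, as percent of the solvent control, above the screen mean plus 3 SD, about 149; inconclusive = no reading because the compound's own fluorescence upset strain identification; inactive = the rest.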

Key:
[1] = rapamycin-like changes in RPL19A-GFP expression – cell-based, S. cerevisiae, multiplex flow cytometry, primary screen (AID 1862; in the data active = percent of DMSO control GFP below about 86%;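 also: lower values mimic rapamycin by blocking the RPL19A rise seen in DMSO cells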); conditions: S. cerevisiae RPL19A-GFP strain, flow cytometry fluorescence, 3 h; at 10 µM; stronger effect = lower value
[2] = TOR pathway GLN3 branch reporter MEP2-GFP changes – S. cerevisiae, multiplex flow cytometry, primary screen (AID 1867;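 active = GFP response, as percent of the DMSO control, above the screen-wide mean plus 3 SD, about 139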;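 also: median GFP channel fluorescence of barcode-gated MEP2-GFP cells measured by flow cytometry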); conditions: S. cerevisiae MEP2-GFP strain, 3 h, at 10 µM, stronger effect = higher value, 100% means same as DMSO wells
[3] = TOR pathway RTG branch CIT2 reporter changes – S. cerevisiae, GFP fusion, multiplex flow cytometry, primary screen (AID 1870;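 active = percent response above a set limit, the screen-wide mean plus 3 SD, cut at about 130% in these data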;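 also: barcoded CIT2-GFP strain pooled with four other GFP strains with rapamycin as positive control; median GFP fluorescence per well over plate mean of DMSO wells so 100% = DMSO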); conditions: S. cerevisiae CIT2-GFP expression, 3 h, at 10 µM, stronger effect = higher value
[4] = TOR pathway LAP4-GFP level changes – S. cerevisiae, multiplex flow cytometry, primary screen (AID 1873); conditions: S. cerevisiae LAP4-GFP expression, 3 h, at 10 µM, stronger effect = higher value
[5] = yeast AGP1-GFP level changes, GLN3 branch – cell-based, multiplex flow cytometry, S. cerevisiae, primary screen (AID 1887;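 active = GFP signal above the screen-wide mean plus 3 SD, that is over about 124.5% of the solvent control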;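 also: AGP1-GFP fusion strain of S. cerevisiae within a five-strain barcoded multiplex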); conditions: 3 h, at 10 µM, stronger effect = higher value
[6] = reduced mouse 2C T cell binding to pMHC/ICAM-1 vesicles – MLPCN validation set, flow cytometry, LFA-1/ICAM-1 modulator project, pilot screen (AID 2523;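 active = response below a set limit, under 55% cells CD8-positive and vesicle-bound, and CD8 cells' 90th-percentile brightness under 279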;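 as to vesicle binding response: mean PE anti-B7-1 fluorescence of CD8+ cells relative to row control; 100% = QL9-loaded vesicles with DMSO vehicle in the same plate row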); conditions: 2C mouse CD8+ T cells, at 7 µM, stronger effect = lower value; double positive events: measured here: CD8+/vesicle+ event percentage
[7] = target: Integrin beta-1 (Homo sapiens) + Integrin alpha-4 (Homo sapiens) (UniProt P13612+P05556); experiment: alpha4beta1 integrin LIBS antibody binding reduction – U937 cells, HUTS-21 mAb, flow cytometry, validation set, VLA-4 allosteric modulator project, pilot screen (AID 2674;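 active = inhibition above 50%, about 3 SD of the validation set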;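 also: antibody binding induced by the VLA-4 ligand LDV present at three times its Kd; 0% = LDV ligand with antibody and no compound and 100% = antibody without LDV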); conditions: HUTS-21 LIBS mAb binding, at 6.7 µM, stronger effect = higher value, binding induced by LDV ligand
Integrin beta-1 (Homo sapiens) + Integrin alpha-4 (Homo sapiens), sequence (P05556 whole entry, looked up): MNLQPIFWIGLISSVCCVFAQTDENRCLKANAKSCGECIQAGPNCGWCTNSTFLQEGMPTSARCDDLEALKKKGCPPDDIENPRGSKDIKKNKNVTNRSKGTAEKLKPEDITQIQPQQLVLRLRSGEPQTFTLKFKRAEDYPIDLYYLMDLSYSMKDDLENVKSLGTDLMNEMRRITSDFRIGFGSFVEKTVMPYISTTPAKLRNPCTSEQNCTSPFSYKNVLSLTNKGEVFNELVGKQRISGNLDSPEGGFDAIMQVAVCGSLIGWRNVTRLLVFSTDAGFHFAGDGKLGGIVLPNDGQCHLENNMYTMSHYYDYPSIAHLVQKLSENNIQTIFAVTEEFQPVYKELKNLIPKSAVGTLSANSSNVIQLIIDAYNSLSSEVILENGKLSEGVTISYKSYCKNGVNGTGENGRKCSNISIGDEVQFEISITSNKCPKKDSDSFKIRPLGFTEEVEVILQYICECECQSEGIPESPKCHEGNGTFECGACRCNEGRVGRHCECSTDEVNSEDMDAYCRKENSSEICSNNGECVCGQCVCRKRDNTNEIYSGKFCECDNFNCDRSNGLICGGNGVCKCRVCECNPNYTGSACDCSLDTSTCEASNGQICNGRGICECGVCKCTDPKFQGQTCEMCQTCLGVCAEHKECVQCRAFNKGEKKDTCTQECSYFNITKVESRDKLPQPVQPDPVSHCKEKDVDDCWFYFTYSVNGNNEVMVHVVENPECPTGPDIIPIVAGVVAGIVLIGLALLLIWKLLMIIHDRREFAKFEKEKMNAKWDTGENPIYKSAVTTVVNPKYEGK
Integrin beta-1 (Homo sapiens) + Integrin alpha-4 (Homo sapiens), sequence (P13612 whole entry, looked up): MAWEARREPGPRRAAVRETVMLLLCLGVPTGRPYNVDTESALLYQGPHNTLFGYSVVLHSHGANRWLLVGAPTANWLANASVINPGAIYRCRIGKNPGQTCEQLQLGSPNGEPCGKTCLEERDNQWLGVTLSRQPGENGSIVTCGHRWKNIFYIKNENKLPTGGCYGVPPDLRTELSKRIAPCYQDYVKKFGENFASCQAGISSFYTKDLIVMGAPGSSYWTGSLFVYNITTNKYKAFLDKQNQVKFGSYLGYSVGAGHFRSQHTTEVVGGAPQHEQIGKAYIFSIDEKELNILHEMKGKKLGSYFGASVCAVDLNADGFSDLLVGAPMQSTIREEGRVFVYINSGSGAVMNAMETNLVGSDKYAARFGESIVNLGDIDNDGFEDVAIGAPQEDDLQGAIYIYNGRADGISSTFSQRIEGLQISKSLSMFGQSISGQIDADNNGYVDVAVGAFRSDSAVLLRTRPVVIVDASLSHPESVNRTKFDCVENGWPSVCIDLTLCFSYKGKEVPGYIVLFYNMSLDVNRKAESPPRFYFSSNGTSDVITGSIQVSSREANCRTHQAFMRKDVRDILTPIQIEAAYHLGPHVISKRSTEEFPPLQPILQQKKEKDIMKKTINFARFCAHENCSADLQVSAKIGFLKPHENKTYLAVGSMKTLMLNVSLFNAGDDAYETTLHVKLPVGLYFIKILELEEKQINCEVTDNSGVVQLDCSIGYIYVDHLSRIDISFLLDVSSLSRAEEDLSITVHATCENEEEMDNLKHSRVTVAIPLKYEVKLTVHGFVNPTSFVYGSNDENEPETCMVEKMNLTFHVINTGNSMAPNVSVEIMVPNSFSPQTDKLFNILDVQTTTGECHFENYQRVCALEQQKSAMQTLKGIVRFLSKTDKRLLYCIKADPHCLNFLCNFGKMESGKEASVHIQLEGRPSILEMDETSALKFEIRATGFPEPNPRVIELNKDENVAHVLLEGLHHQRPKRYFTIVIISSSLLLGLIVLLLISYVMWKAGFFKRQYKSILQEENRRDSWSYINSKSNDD

[8] = calorie-restriction mimetic ROS inhibitors, yeast – validation compound set, pilot screen (AID 2706;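 active = superoxide response below 65% of plate, a cut near 3 SD across the whole screen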;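 also: yeast exposed to compound for one week at 30 degrees C before staining; 100% = mean of all compound wells on the same plate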); conditions: S. cerevisiae aging, superoxide DHE fluorescence; at 10 µM; stronger effect = lower value
[9] = target: Beta-adrenergic receptor kinase 1 (Homo sapiens) (UniProt P25098); experiment: GRK2 binders displacing RNA aptamer, biochemical, validation, human GRK2, bead flow cytometry (AID 488806;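 active = aptamer binding inhibition above 30%, about 3 SD of noise from non-fluorescent compounds; inactive = inhibition at or below 30%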); conditions: bead-bound GRK2, FAM-aptamer displacement, at 10 µM, stronger effect = higher value
Beta-adrenergic receptor kinase 1 (Homo sapiens), sequence (P25098 whole entry, looked up): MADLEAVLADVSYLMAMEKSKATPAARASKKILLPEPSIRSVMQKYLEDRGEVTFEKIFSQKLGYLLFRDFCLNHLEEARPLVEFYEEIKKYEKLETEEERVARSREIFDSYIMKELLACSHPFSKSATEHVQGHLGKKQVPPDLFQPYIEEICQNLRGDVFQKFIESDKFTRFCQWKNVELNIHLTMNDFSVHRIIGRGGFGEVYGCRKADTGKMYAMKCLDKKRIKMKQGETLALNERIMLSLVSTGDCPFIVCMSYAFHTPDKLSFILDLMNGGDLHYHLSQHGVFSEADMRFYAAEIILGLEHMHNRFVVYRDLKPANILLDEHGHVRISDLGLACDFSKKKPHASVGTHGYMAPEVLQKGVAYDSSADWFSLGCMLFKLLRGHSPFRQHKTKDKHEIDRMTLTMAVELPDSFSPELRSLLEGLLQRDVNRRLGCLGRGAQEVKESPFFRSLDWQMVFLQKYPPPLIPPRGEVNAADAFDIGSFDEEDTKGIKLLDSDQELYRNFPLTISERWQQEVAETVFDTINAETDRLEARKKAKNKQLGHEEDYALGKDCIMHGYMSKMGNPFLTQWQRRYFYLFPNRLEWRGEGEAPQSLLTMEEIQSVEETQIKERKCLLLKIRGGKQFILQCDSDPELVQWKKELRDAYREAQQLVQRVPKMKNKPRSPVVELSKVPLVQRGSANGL

[10] = target: Beta-2 adrenergic receptor (Homo sapiens) (UniProt P07550); experiment: agonist-induced loss of surface beta2AR – cell-based, FAP fluorogen, flow cytometry, validation set, pilot screen (AID 504459;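 active = percent response above 42, roughly 3 SD of non-fluorescent test compounds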;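 also: agonist-driven loss of surface beta2AR via internalization measured by FAP dye flow cytometry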); conditions: Am2.2-beta2AR cells, at 10 µM, stronger effect = higher value
Beta-2 adrenergic receptor (Homo sapiens), sequence (P07550 whole entry, looked up): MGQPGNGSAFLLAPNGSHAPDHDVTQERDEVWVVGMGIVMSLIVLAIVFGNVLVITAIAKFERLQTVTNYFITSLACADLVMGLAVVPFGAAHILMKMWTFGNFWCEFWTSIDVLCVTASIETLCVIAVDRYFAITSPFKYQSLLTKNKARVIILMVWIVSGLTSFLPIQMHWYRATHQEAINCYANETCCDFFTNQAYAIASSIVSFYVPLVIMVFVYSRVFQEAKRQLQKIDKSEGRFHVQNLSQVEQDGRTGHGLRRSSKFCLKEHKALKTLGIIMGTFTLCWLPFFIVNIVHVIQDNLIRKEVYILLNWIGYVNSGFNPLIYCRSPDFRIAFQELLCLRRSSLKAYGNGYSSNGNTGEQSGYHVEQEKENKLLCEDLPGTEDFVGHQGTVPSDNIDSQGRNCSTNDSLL

[11] = target: AP-2 complex subunit beta (Homo sapiens) (UniProt P63010); experiment: beta-arrestin/AP2 interaction blockers – biochemical, validation set, GST-AP2 beads, flow cytometry, pilot screen (AID 504541;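 active = inhibition above 54%, about 3 SD of non-fluorescent compounds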;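 also: AP2 carries R879A mutation and is captured from E. coli lysate; bead-bound FITC arrestin peptide fluorescence measuring arrestin peptide binding to AP2; 0% = DMSO wells and 100% = excess unlabeled arrestin peptide control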); conditions: FITC arrestin peptide, at 10 µM, stronger effect = higher value, AP2 beta2 appendage fragment, R879A mutant
AP-2 complex subunit beta (Homo sapiens), sequence (P63010 whole entry, looked up, the tested form may be a part, one chain of several): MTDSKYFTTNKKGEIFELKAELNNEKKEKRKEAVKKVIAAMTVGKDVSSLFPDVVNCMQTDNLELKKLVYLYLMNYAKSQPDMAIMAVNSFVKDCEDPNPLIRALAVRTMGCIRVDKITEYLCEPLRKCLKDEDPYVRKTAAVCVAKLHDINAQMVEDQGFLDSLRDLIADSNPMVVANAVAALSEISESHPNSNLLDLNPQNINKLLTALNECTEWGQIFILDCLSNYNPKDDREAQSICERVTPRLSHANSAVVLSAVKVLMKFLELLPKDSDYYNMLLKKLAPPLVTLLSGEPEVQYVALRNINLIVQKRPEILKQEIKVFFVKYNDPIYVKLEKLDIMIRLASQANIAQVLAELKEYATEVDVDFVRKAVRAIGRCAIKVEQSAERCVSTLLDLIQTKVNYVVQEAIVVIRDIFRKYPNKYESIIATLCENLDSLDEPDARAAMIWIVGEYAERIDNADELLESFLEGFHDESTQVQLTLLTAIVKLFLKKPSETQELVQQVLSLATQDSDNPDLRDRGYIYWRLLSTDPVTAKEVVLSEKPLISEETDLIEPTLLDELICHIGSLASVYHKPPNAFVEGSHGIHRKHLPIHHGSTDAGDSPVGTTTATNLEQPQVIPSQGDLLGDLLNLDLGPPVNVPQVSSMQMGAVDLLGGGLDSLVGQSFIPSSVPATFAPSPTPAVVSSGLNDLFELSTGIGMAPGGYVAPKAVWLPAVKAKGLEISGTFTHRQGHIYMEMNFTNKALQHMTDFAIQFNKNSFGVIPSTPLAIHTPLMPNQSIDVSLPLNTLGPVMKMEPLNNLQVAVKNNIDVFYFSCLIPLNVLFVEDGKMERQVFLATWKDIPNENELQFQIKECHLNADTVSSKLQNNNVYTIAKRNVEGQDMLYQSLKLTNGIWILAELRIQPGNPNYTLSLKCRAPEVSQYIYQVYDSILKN

[12] = cytosolic pH regulators acting via V-ATPase – S. cerevisiae, pHLuorin, HTS validation (AID 504600; in the data active = response above about 15%;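 also: plate controls were DMSO for no effect and reference compound for full effect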); conditions: V-ATPase proton transport, at 10 µM, stronger effect = higher value
[13] = system: anti-desmoglein-3 scFv antibody binding to human DSG3; experiment: blockers of pathogenic pemphigus antibody–desmoglein-3 binding – biochemical, validation compound set, bead-based, flow cytometry, pilot screen (AID 588368;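 active = binding below the plate cutoff, the plate median minus 3 SD, with a reading above zero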;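 also: signal is the median channel fluorescence of bead-bound GFP antibody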); conditions: Protein G beads, DSG3-Fc, scFv-GFP binding, at 10 µM, stronger effect = lower value
[14] = Nile Red efflux blockade in pump-expressing yeast – validation compound set, multiplex, phenotypic, pilot screen (AID 588506;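 active = efflux inhibition above 0.42, the validation set average plus 4 SD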;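 also: Nile Red retained in cells so higher fluorescence means more efflux inhibition; 0 = negative control wells and 1 = enniatin B 25 µM full block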); conditions: S. cerevisiae pump-expressing triplex, Nile Red efflux flow cytometry; at 10 µM; stronger effect = higher value; the pumps come from Candida albicans
[15] = target: ATP-binding cassette sub-family B member 6 (Homo sapiens) (UniProt Q9NP58); experiment: blockers of ABCB6-driven porphyrin uptake – K562-ABCB6 cells, flow cytometry, validation set, pilot screen (AID 588550;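 active = inhibition above the screen-wide mean plus 3 SD, about 51%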;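 also: 0% = DMSO wells and 100% = benzethonium chloride 70 µM positive control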); conditions: K562-ABCB6 porphyrin accumulation, 1 h, at 10 µM, stronger effect = higher value
ATP-binding cassette sub-family B member 6 (Homo sapiens), sequence (Q9NP58 whole entry, looked up): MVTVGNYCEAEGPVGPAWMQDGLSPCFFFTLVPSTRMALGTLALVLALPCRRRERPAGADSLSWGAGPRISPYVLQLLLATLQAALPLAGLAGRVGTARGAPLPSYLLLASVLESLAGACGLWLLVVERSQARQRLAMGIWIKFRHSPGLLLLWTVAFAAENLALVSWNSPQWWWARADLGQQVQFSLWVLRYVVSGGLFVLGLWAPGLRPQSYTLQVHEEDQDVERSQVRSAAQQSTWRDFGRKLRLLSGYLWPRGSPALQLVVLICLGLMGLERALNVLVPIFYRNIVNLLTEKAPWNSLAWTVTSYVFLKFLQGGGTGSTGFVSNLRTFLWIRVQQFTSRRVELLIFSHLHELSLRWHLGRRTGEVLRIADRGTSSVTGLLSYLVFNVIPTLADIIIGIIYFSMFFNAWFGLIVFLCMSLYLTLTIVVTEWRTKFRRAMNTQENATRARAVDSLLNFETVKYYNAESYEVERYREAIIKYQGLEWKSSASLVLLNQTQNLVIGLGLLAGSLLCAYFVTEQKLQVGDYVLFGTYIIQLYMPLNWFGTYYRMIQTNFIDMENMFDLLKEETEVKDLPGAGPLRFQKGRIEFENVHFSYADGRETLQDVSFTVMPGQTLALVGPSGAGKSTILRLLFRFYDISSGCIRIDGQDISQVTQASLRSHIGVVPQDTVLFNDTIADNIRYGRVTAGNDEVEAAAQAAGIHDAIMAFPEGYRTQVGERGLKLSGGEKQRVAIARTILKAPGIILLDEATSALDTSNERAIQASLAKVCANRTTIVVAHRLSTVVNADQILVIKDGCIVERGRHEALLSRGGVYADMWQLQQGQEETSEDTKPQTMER

[16] = AML differentiation inducers, ER-HoxA9 marrow cells – cell-based, GFP/MAC1 double positive, flow cytometry, validation set, primary screen (AID 588685;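 active = differentiation response of at least 50%, scaled between solvent and reference control, from cells with both markers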;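 also: compound exposure lasts four days before antibody staining and flow analysis; 0% = DMSO wells and 100% = 5 µM fulvestrant positive control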); conditions: stronger effect = higher value, normalized: vehicle 0, fulvestrant 100

Cc1cc(OC(=O)CNC(=O)OC(C)(C)C)c2c(C)cc(=O)oc2c1
inactive: percent of DMSO control GFP [1] 101% | GFP response vs DMSO [2] 105% | percent response of DMSO control [3] 97.7% | GFP response vs DMSO [4] 108% | GFP response, % of DMSO [5] 111% | vesicle binding response [6] 460% | inhibition [7] 10.8% | superoxide response (% of plate) [8] 107% | aptamer binding inhibition [9] 3% | response [10] -17.2% | inhibition [11] 6.94% | response [12] -0.27% | binding (% of control) [13] 93.1% | efflux inhibition (fraction of control) [14] 0 | inhibition [15] 2% | differentiation response [16] 3.88%
62.2%: double positive events [6]

COC(=O)C1[C@H]2C(=O)N(Cc3cccs3)C[C@]23C=C[C@H]1O3 (stereo not given in full)
58.4%: double positive events [6]
inactive: percent of DMSO control GFP [1] 105% | GFP response vs DMSO [2] 90.9% | percent response of DMSO control [3] 105% | GFP response vs DMSO [4] 80.2% | GFP response, % of DMSO [5] 99.5% | vesicle binding response [6] 194% | inhibition [7] 28.6% | superoxide response (% of plate) [8] 98.1% | aptamer binding inhibition [9] 2% | response [10] -4.45% | inhibition [11] -9.57% | response [12] 2.19% | binding (% of control) [13] 95% | efflux inhibition (fraction of control) [14] 0.3 | inhibition [15] 6% | differentiation response [16] 14.9%

O=C(COc1ccccc1)Nc1ccc2c(c1)C(=O)N(CC1CCCO1)C2=O (stereo not given)
inactive: percent of DMSO control GFP [1] 100% | GFP response vs DMSO [2] 102% | percent response of DMSO control [3] 102% | GFP response vs DMSO [4] 113% | GFP response, % of DMSO [5] 106% | vesicle binding response [6] 179% | inhibition [7] 13.7% | superoxide response (% of plate) [8] 110% | aptamer binding inhibition [9] 3% | response [10] 3.99% | inhibition [11] 4.36% | response [12] -0.92% | binding (% of control) [13] 100% | inhibition [15] -12% | differentiation response [16] -8.96%
61.5%: double positive events [6]
active: efflux inhibition (fraction of control) [14] 0.47

COc1ccc(C2C3=C(OC(C)=O)c4ccccc4C3=Nc3c2c(=O)n(C)c(=O)n3C)cc1 (stereo not given)
58.8%: double positive events [6]
inactive: percent of DMSO control GFP [1] 105% | GFP response vs DMSO [2] 94.6% | percent response of DMSO control [3] 106% | GFP response vs DMSO [4] 105% | GFP response, % of DMSO [5] 103% | vesicle binding response [6] 127% | inhibition [7] 1.59% | superoxide response (% of plate) [8] 98.4% | aptamer binding inhibition [9] -1% | response [10] -14.8% | inhibition [11] 0.59% | response [12] -2.42% | binding (% of control) [13] 102% | efflux inhibition (fraction of control) [14] -0.02 | inhibition [15] 4% | differentiation response [16] -11.9%

CS(=O)(=O)NCc1ccc(C(=O)NCc2ccccc2)cc1
inactive: percent of DMSO control GFP [1] 98.4% | GFP response vs DMSO [2] 107% | percent response of DMSO control [3] 100% | GFP response vs DMSO [4] 127% | GFP response, % of DMSO [5] 123% | vesicle binding response [6] 174% | inhibition [7] -19% | superoxide response (% of plate) [8] 105% | aptamer binding inhibition [9] -8% | response [10] -27.9% | inhibition [11] -12% | response [12] 4.07% | binding (% of control) [13] 98.7% | efflux inhibition (fraction of control) [14] -0.04 | inhibition [15] -5% | differentiation response [16] -3.02%
55.6%: double positive events [6]

Nc1nnc(CSCc2ccc(Cl)cc2Cl)s1
active: efflux inhibition (fraction of control) [14] 0.47
inactive: percent of DMSO control GFP [1] 101% | GFP response vs DMSO [2] 98.7% | percent response of DMSO control [3] 105% | GFP response vs DMSO [4] 105% | GFP response, % of DMSO [5] 105% | vesicle binding response [6] 162% | inhibition [7] -11.8% | superoxide response (% of plate) [8] 95.2% | aptamer binding inhibition [9] -1% | response [10] -6.41% | inhibition [11] 5.12% | response [12] 3.83% | binding (% of control) [13] 112% | inhibition [15] 0% | differentiation response [16] 10.1%
58.8%: double positive events [6]

Cc1cccc(-n2c(Cc3ccccc3)n[nH]c2=S)c1
61.2%: double positive events [6]
inactive: percent of DMSO control GFP [1] 93.9% | GFP response vs DMSO [2] 106% | percent response of DMSO control [3] 88.2% | GFP response vs DMSO [4] 124% | GFP response, % of DMSO [5] 100% | vesicle binding response [6] 102% | inhibition [7] -18.2% | superoxide response (% of plate) [8] 103% | aptamer binding inhibition [9] 4% | response [10] -0.19% | inhibition [11] -2.3% | response [12] 1.08% | binding (% of control) [13] 95.5% | efflux inhibition (fraction of control) [14] -0.1 | inhibition [15] 4% | differentiation response [16] -13.6%

CC(CCCC(C)(C)O)NC(=O)c1ccc(OC2CCN(C(=O)C3CC3)CC2)cc1 (stereo not given)
60.9%: double positive events [6]
inactive: percent of DMSO control GFP [1] 102% | GFP response vs DMSO [2] 96.3% | percent response of DMSO control [3] 98.6% | GFP response vs DMSO [4] 108% | GFP response, % of DMSO [5] 99.8% | vesicle binding response [6] 200% | inhibition [7] 20.1% | superoxide response (% of plate) [8] 97.8% | aptamer binding inhibition [9] 1% | response [10] -15.1% | inhibition [11] 10.3% | response [12] -0.73% | binding (% of control) [13] 101% | efflux inhibition (fraction of control) [14] 0.08 | inhibition [15] 3% | differentiation response [16] -12%

CC(C)CC(NC(=O)CNC(=O)C1O[C@@H]2OC(C)(C)O[C@@H]2[C@H]2OC(C)(C)O[C@@H]12)C(=O)O (stereo not given in full)
62.4%: double positive events [6]
inactive: percent of DMSO control GFP [1] 101% | GFP response vs DMSO [2] 104% | percent response of DMSO control [3] 102% | GFP response vs DMSO [4] 99.9% | GFP response, % of DMSO [5] 102% | vesicle binding response [6] 214% | inhibition [7] -46.1% | superoxide response (% of plate) [8] 97.8% | aptamer binding inhibition [9] -1% | response [10] -1.33% | inhibition [11] 9.78% | response [12] -1.96% | binding (% of control) [13] 96.9% | efflux inhibition (fraction of control) [14] -0.04 | inhibition [15] -3% | differentiation response [16] 12.9%

CCCC(=O)O[C@]1(C(=O)COC(C)=O)CC[C@H]2[C@@H]3C[C@H](F)C4=CC(=O)C=C[C@]4(C)[C@@]3(F)[C@@H](O)C[C@@]21C
inactive: percent of DMSO control GFP [1] 96.9% | GFP response vs DMSO [2] 114% | percent response of DMSO control [3] 109% | GFP response vs DMSO [4] 107% | GFP response, % of DMSO [5] 103% | vesicle binding response [6] 1090% | inhibition [7] -13.2% | superoxide response (% of plate) [8] 112% | aptamer binding inhibition [9] 3% | response [10] 4.32% | inhibition [11] 24.1% | response [12] -0.33% | binding (% of control) [13] 105% | efflux inhibition (fraction of control) [14] -0.06 | inhibition [15] 2% | differentiation response [16] 1.93%
60.2%: double positive events [6]
